Measurements: the supplement of paper PMC10849652
Targets with a hit are over-represented here; the source holds about 8,800 in all. About 0.5% of all pairs of compound and target were hits. Values without a mark were called inactive.

What was measured:
Assay in all cases: log2 fold change, soluble protein after heating vs DMSO (PISA); higher = thermal stabilisation; K562 lysate, 10 uM; active = over 0.2 and 3.5 SD of the protein, either way, in both replicates (recomputed)
vemurafenib = compound: CCCS(=O)(=O)Nc1ccc(F)c(C(=O)c2c[nH]c3ncc(-c4ccc(Cl)cc4)cc23)c1F [vemurafenib]
Summary of the method: (§1)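 The values are log-two fold changes in thermal stability compared with solvent controls and come from duplicates. They were obtained by TMTpro 16plex LC-MS/MS, with channel sums equalised, on the supernatant after 21,000xg for 90 min. That supernatant came from crude K562 extract at 1 mg/mL protein treated with 10 μM compound for 30 min, heated for 3 min across 48°C-58°C, pooled and brought to 0.5% NP-40 at 4°C.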

[1] = compound: CCCS(=O)(=O)Nc1ccc(F)c(C(=O)c2c[nH]c3ncc(Cl)cc23)c1F
Summary of the method: as §1

barasertib = compound: CCN(CCCOc1ccc2c(Nc3cc(CC(=O)Nc4cccc(F)c4)[nH]n3)ncnc2c1)CCOP(=O)(O)O [barasertib]
Summary of the method: as §1

[2] = compound: CC[C@@H]1C(=O)N(C)c2cnc(Nc3ccc(C(=O)NC4CCN(C)CC4)cc3OC)nc2N1C1CCCC1
Summary of the method: as §1

volasertib = compound: CC[C@@H]1C(=O)N(C)c2cnc(Nc3ccc(C(=O)N[C@H]4CC[C@H](N5CCN(CC6CC6)CC5)CC4)cc3OC)nc2N1C(C)C [volasertib]
Summary of the method: as §1

[3] = compound: CCn1c(C(=O)N(C2CC2)C2CC2)cc2c3c(ncn3C)c(Nc3cc(C)n(C)n3)nc21
Summary of the method: as §1

[4] = compound: CCn1cc(-c2ccnc3[nH]c(-c4cccc(CN(C)C)c4)cc23)c(-c2ccc(NC(=O)N(C)C)cc2)n1
Summary of the method: as §1

[5] = compound: CN1CCC(CNc2ccc3ncc(-c4cccc(OC(F)(F)F)c4)n3n2)CC1
Summary of the method: as §1

saracatinib = compound: CN1CCN(CCOc2cc(OC3CCOCC3)c3c(Nc4c(Cl)ccc5c4OCO5)ncnc3c2)CC1 [saracatinib]
Summary of the method: as §1

sotrastaurin = compound: CN1CCN(c2nc(C3=C(c4c[nH]c5ccccc45)C(=O)NC3=O)c3ccccc3n2)CC1 [sotrastaurin]
Summary of the method: as §1

UniProt O00748, sequence (O00748 whole entry, looked up): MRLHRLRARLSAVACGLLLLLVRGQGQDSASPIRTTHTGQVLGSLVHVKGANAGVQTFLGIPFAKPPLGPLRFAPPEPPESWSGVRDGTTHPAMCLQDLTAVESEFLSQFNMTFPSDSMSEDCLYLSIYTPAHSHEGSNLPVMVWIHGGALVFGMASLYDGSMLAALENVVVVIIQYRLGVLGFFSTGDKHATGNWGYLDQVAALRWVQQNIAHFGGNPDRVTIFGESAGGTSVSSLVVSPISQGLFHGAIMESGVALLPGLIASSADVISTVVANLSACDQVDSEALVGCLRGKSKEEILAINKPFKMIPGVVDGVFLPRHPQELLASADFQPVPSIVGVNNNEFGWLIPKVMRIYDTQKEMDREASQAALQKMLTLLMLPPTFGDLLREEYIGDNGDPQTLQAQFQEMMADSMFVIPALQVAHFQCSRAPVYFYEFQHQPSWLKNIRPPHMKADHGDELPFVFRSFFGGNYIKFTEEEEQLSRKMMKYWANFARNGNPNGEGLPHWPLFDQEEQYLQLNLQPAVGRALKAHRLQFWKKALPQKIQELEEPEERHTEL
UniProt Q00535, sequence (Q00535 whole entry, looked up): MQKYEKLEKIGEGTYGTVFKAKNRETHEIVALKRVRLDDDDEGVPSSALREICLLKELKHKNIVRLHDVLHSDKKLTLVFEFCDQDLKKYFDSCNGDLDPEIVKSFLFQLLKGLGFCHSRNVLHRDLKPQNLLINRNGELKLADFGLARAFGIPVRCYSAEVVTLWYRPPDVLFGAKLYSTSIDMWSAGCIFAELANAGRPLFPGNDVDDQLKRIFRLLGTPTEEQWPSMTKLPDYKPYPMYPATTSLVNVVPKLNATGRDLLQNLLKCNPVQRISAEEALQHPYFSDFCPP
UniProt Q15059, sequence (Q15059 whole entry, looked up): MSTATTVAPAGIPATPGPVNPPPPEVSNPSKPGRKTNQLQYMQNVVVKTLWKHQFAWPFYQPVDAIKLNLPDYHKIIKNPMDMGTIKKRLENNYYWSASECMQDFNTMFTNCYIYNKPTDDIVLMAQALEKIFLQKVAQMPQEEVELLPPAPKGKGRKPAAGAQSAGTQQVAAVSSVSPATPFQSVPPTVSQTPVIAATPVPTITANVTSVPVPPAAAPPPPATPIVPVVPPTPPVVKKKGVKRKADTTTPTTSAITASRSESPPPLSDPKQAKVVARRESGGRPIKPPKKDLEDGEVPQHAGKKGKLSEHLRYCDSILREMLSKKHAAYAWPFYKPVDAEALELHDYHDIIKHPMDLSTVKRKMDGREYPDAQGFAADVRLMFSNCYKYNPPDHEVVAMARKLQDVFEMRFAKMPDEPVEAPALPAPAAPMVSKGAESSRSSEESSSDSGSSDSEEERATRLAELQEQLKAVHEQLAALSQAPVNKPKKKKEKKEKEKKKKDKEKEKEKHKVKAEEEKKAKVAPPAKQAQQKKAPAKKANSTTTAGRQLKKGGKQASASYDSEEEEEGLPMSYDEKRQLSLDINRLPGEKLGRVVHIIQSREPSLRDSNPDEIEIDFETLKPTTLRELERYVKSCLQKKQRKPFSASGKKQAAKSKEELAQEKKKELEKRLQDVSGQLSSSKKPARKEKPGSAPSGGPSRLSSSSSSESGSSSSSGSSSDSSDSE
UniProt Q13554, sequence (Q13554 whole entry, looked up): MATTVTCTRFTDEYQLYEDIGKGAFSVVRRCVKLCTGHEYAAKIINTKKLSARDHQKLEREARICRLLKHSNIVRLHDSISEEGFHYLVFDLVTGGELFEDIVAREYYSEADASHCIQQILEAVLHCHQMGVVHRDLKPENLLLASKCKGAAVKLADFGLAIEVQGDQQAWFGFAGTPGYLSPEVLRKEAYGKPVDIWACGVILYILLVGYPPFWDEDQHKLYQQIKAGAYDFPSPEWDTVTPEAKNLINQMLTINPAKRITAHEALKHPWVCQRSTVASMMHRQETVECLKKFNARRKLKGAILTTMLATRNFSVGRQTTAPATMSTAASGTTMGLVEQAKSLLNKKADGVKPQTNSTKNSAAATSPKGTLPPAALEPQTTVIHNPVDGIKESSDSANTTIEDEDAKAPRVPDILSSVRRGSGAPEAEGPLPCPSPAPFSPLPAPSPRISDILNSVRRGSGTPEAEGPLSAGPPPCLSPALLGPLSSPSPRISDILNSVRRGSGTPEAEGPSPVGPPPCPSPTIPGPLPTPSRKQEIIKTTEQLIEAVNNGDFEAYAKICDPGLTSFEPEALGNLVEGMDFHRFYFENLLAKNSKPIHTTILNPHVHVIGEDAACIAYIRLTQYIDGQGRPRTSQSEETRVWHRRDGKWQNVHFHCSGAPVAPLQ
UniProt Q8TAP6, sequence (Q8TAP6 whole entry, looked up): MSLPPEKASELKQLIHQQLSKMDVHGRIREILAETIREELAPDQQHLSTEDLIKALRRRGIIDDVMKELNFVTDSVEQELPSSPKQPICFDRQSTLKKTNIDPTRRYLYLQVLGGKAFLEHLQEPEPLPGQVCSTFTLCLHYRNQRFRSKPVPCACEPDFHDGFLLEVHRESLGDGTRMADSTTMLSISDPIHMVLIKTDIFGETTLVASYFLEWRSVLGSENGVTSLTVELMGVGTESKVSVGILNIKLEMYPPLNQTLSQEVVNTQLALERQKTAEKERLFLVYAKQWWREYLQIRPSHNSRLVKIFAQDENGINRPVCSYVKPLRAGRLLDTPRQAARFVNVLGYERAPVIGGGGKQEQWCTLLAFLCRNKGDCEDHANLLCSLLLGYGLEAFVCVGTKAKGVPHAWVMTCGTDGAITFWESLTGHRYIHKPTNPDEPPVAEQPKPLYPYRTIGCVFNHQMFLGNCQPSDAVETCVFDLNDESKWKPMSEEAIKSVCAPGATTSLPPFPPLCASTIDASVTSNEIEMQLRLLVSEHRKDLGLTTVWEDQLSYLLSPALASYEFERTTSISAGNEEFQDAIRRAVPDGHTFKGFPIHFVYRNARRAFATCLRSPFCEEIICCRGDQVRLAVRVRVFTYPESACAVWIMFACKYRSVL
UniProt O75909, sequence (O75909 whole entry, looked up): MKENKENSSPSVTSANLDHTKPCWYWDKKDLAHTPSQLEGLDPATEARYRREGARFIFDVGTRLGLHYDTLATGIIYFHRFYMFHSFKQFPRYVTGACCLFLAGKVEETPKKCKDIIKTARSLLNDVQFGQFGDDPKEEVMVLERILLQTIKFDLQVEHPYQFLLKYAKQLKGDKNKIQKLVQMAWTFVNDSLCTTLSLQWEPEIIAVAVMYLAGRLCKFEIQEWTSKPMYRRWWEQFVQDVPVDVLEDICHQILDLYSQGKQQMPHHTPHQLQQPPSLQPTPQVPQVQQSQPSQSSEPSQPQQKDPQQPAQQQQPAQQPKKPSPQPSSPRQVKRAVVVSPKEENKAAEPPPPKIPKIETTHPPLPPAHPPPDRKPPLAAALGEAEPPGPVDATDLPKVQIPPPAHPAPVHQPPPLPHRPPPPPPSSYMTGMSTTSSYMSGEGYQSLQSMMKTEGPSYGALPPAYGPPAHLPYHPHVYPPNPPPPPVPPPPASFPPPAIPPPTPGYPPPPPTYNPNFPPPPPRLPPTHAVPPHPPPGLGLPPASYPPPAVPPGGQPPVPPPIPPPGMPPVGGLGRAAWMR
UniProt A8MTT3, sequence (A8MTT3 whole entry, looked up): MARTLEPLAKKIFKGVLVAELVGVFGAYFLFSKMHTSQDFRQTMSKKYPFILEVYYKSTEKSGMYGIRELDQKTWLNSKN
UniProt Q9H0Y0, sequence (Q9H0Y0 whole entry, looked up): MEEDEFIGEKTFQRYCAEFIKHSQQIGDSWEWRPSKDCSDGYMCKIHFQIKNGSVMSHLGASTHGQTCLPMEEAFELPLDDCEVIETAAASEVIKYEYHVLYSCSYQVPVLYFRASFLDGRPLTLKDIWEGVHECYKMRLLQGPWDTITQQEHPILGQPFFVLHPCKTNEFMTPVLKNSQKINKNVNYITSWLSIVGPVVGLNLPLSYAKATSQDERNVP
UniProt P21953, sequence (P21953 whole entry, looked up): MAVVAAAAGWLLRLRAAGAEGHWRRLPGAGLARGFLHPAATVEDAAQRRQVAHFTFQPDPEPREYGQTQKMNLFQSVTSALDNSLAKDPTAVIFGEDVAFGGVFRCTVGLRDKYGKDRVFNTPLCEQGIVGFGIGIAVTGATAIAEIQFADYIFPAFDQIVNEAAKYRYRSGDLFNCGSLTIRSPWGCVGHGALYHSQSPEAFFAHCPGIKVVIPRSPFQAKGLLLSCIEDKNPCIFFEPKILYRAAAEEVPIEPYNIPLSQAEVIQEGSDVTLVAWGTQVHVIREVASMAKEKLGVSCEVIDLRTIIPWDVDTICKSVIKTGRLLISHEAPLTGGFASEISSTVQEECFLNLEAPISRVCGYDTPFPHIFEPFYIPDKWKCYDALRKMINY
UniProt P33681, sequence (P33681 whole entry, looked up): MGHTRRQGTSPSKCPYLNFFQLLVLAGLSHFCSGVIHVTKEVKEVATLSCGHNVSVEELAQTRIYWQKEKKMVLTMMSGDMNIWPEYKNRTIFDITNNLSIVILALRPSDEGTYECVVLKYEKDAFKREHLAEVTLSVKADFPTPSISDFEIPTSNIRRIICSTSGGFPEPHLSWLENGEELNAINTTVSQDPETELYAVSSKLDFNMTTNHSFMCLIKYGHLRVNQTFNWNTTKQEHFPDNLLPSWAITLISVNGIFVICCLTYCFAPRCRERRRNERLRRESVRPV
UniProt Q5BKX5, sequence (Q5BKX5 whole entry, looked up): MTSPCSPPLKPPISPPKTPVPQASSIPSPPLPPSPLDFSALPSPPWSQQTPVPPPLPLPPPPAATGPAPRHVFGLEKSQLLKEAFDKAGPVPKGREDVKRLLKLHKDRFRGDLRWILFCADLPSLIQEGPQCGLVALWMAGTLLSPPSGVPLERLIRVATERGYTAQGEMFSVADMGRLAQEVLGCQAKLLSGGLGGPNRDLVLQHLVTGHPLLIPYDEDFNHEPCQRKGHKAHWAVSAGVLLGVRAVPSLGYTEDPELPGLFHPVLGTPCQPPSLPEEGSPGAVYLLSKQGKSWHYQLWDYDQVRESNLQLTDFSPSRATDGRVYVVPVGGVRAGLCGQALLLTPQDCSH

Target | log2 fold change (vemurafenib) | log2 fold change [1] | log2 fold change (barasertib) | log2 fold change [2] | log2 fold change (volasertib) | log2 fold change [3] | log2 fold change [4] | log2 fold change [5] | log2 fold change (saracatinib) | log2 fold change (sotrastaurin)
CCT6A (UniProt P40227) | -0.026 | -0.005 | -0.03 | -0.006 | 0.024 | 0.011 | -0.024 | -0.002 | -0.004 | -0.001
CACUL1 (UniProt Q86Y37) | 0.04 | 0.053 | – | -0.04 | 0.106 | -0.072 | 0.012 | -0.111 | -0.026 | 0.103
CASP9 (UniProt P55211) | -0.017 | 0.001 | -0.002 | 0.025 | 0.029 | -0.061 | -0.013 | 0.005 | 0.003 | 0.045
BSDC1 (UniProt Q9NW68) | 0.027 | 0.053 | 0.078 | 0.099 | 0.018 | -0.01 | -0.027 | 0.041 | 0.03 | -0.019
AUH (UniProt Q13825) | 0.083 | -0.009 | 0.004 | 0.042 | -0.093 | 0 | 0.1 | 0 | -0.101 | 0.047
CDK5 (UniProt Q00535) | -0.021 | 0.022 | – | -0.08 | -0.079 | 0.008 | -0.055 | 0.071 | -0.008 | 0.175
BUD23 isoform 3 (UniProt O43709) | 0.01 | 0.017 | 0.038 | -0.006 | -0.029 | -0.104 | -0.341 (active) | 0.193 | 0.019 | 0.017
CEBPZOS (UniProt A8MTT3) | 0.031 | -0.026 | – | -0.048 | -0.007 | 0.024 | -0.176 | 0.041 | 0.03 | -0.005
C1orf131 isoform 5 (UniProt Q8NDD1) | 0.034 | 0.026 | – | 0.148 | -0.029 | -0.042 | -0.242 | 0.095 | -0.009 | 0.017
CD80 (UniProt P33681) | 0.115 | -0.113 | – | 0.063 | -0.001 | -0.011 | 0.239 | -0.177 | -0.069 | 0.032
BTK isoform 2 (UniProt Q06187) | -0.014 | 0.013 | 0.128 | – | -0.106 | 0.01 | -0.147 | 0.053 | 0.058 | -0.026
CAPNS1 (UniProt K7ES78) | 0.143 | -0.07 | – | – | 0.033 | 0.076 | – | – | 0.12 | -0.071
BRD3 (UniProt Q15059) | -0.046 | 0.038 | -0.087 | 0.451 (active) | 0.263 | – | -0.143 | 0.188 | 0.008 | -0.082
CEP76 (UniProt Q8TAP6) | -0.099 | -0.023 | 0.085 | -0.093 | 0 | -0.026 | -0.04 | 0.053 | 0.047 | 0.085
ATP13A1 (UniProt Q9HD20) | -0.006 | 0.013 | -0.006 | 0.023 | -0.036 | 0.067 | 0.004 | -0.343 (active) | 0.012 | -0.012
CES2 isoform 4 (UniProt O00748) | 0.03 | -0.024 | -0.052 | -0.012 | 0.004 | -0.046 | 0.002 | 0.034 | -0.001 | -0.017
CAMK1 (UniProt Q14012) | -0.094 | – | 0.027 | 0.106 | -0.018 | -0.06 | -0.095 | 0.272 | -0.061 | -0.016
ATG10 (UniProt Q9H0Y0) | 0.026 | – | 0.092 | 0.016 | – | 0.012 | -0.021 | 0.01 | -0.021 | 0.038
C19orf54 (UniProt Q5BKX5) | 0.08 | -0.028 | 0.002 | -0.043 | -0.058 | -0.06 | 0.013 | 0.003 | -0.027 | -0.027
CAMK2B (UniProt Q13554) | 0.011 | -0.058 | 0.014 | – | -0.145 | 0.022 | -0.021 | 0.049 | -0.077 | –
BCR (UniProt P11274) | 0.012 | 0.043 | -0.021 | -0.062 | -0.056 | 0.015 | -0.112 | -0.029 | 0.024 | -0.018
BCKDHB (UniProt P21953) | 0.068 | 0.032 | 0.065 | -0.102 | -0.079 | -0.064 | 0.022 | -0.02 | -0.012 | 0.129
CEP41 (UniProt Q9BYV8) | -0.022 | 0.108 | 0.03 | 0.018 | -0.023 | – | 0.02 | -0.009 | -0.032 | 0.03
BAHCC1 (UniProt Q9P281) | 0.11 | 0.004 | – | -0.247 | 0 | – | 0.415 | 0.219 | 0.025 | 0.127
CCNK isoform 4 (UniProt O75909) | -0.013 | 0.006 | -0.028 | 0.04 | -0.009 | -0.007 | -0.185 | 0.095 | 0.049 | 0.004
BORCS5 (UniProt Q969J3) | 0.044 | 0.005 | 0.201 (active) | 0.057 | 0.027 | -0.01 | 0.075 | -0.055 | 0.013 | 0.017
C16orf70 (UniProt Q9BSU1) | 0.053 | 0.086 | -0.016 | 0 | -0.038 | 0.018 | – | – | -0.037 | 0.031
CARHSP1 (UniProt Q9Y2V2) | 0.032 | -0.015 | 0.024 | 0.033 | -0.024 | -0.061 | -0.02 | 0.044 | 0 | -0.042
CFDP1 (UniProt Q9UEE9) | -0.02 | -0.008 | -0.066 | 0.025 | 0.039 | -0.015 | -0.311 (active) | 0.105 | -0.007 | 0.024
CCDC32 isoform 2 (UniProt Q9BV29) | 0.007 | 0 | 0.351 | -0.041 | 0.021 | -0.061 | -0.246 | 0.065 | 0.021 | -0.012
